# Assay results: PubChem BioAssay (Tox21)
# Inconclusive results are not listed. Entries that show only a call come without a potency. Unmarked numbers belong to inactive results. Active and inactive are the calls of the source. The call rests on the fitted dose curve.
# Biological target: Beta-2 adrenergic receptor (Homo sapiens) (UniProt P07550)
# Assay: Adrenergic beta2 receptor (ADRB2) small molecule agonists, cell-based qHTS assay (AID 1963593);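 on activation: CHO cells stably overexpressing human ADRB2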
# Conditions: CHO-ADRB2 cells, cAMP HTRF, 30 min; series mostly up to 92.4 µM
# Summary of the method: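 CHO cells stably over-expressing ADRB2 were plated overnight at 37C, then dosed with compounds plus a stimulation mix containing 100uM IBMX and 25uM Ro-20-1724 for 0.5hr at room temperature. cAMP was measured by HTRF competition, 1hr.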
# Potency means the concentration at half of the fitted maximal effect.
# Sequence of Beta-2 adrenergic receptor (Homo sapiens) (P07550 whole entry, looked up): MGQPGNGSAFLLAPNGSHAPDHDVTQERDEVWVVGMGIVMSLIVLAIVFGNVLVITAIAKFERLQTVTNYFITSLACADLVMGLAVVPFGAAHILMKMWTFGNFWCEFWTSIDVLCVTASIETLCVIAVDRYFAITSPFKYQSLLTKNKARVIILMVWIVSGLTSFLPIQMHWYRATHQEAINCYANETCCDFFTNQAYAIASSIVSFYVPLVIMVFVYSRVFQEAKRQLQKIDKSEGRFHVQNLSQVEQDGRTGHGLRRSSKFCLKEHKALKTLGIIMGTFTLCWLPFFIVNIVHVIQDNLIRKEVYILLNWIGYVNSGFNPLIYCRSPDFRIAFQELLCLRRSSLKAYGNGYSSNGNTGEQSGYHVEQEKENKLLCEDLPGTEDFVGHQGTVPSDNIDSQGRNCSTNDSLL
SMILES,Potency,activation
NCCNCCN,inactive,–
CC(=O)c1cc2ccccc2s1,inactive,–
O=C(O)c1ccc(O)cc1O,inactive,–
COC(=O)CCC(=O)O,inactive,–
CC(C[N+](C)(C)C)OC(N)=O (centres undefined),inactive,–
CCCCCCCC(OC)OC,inactive,–
CC(=O)N[C@@H](CC(C)C)C(=O)O,inactive,–
CCCCCCCC/C=C\CCCCCCCC(N)=O,inactive,–
O=C(Nc1ccc([N+](=O)[O-])cc1)Nc1ccc([N+](=O)[O-])cc1 (tested in a mixture with another compound),inactive,–
CCC(C)C(=O)OCCc1ccccc1 (centres undefined),inactive,–
CCCCCCCCCCCC(=O)OC[C@@H](O)[C@H]1OC[C@H](OCCO)[C@H]1OCCO,inactive,–
CCOCCOC(=O)/C=C/c1ccc(OC)cc1,inactive,–
NC(=O)CCCCC(N)=O,inactive,–
CC/C=C\CCOC(=O)C(C)C,inactive,–
Nc1ccncc1N,inactive,–
CCC(C)c1ccccc1 (centres undefined),inactive,–
CCCCCCC1(C)CCC(=O)O1 (centres undefined),inactive,–
Cc1onc(-c2ccccc2)c1C(=O)Cl,inactive,–
O=S(=O)(O)c1ccc2c(N=Nc3ccc(S(=O)(=O)O)c4ccccc34)c(O)c(S(=O)(=O)O)cc2c1,–,-0.404% [at 8.39 µM]
[O]=[Zr],inactive,–
CCCSSCCC,inactive,–
O=c1oc2c(O)c(O)cc3c(=O)oc4c(O)c(O)cc1c4c23,–,-28.3% [at 19 µM]

SMILES,Potency,activation
CCOc1c(N2CCOCC2)cnn(C)c1=O,inactive,–
CC(C)[C@H]1CC[C@@H](C)CC1=O,inactive,–
CC(O)CNCC(C)O (centres undefined),inactive,–
CNC(=O)Nc1ccc(Cl)c(Cl)c1,inactive,–
CCN[C@H]1CN(CCCOC)S(=O)(=O)c2sc(S(N)(=O)=O)cc21,inactive,–
CC(COC(=O)c1ccccc1)OC(=O)c1ccccc1 (centres undefined),inactive,–
CC[C@@H]1C[C@H](N(Cc2cc(C(F)(F)F)cc(C(F)(F)F)c2)C(C)=O)c2cc(C(F)(F)F)ccc2N1C(=O)OC(C)C,inactive,–
Nc1nnnn1-c1ccccc1,inactive,–
COC(=O)c1ccccc1C,inactive,–
C=CCCC(=O)/C=C/C1C(C)=CCCC1(C)C (centres undefined),inactive,–
C=CCOC(=O)CCCCCC,inactive,–
COc1ccc(Br)c(C)c1,inactive,–
CC(=O)c1ccc(O)c(C(N)=O)c1,inactive,–
NC(=O)NC1N=C([O][Al])NC1=O (centres undefined),inactive,–
CC(=O)NCCO,inactive,–
C=C(C)C(=O)NCCCN(C)C,inactive,–
CCCCCCCCCCCCC(=O)O,inactive,–
c1ccc2c(c1)CCc1ccccc1N2,inactive,–
C(/C=C/C=C/Nc1ccccc1)=Nc1ccccc1,inactive,–
CCCCC(C)C(=O)O (centres undefined),inactive,–
NS(=O)(=O)c1cc2c(cc1C(F)(F)F)NC(Cc1ccccc1)NS2(=O)=O (centres undefined),1500 nM (active),–
Cc1ccc(Nc2ccc(O)c3c2C(=O)c2ccccc2C3=O)cc1,inactive,–
